Pol eta inh – DNA polymerase eta (human) inhibition. recombinant Pol eta, fluorescent DNA replication assay. Potency, µM (titrated, usually from 114 µM), without a hit: at the highest dose activity change, negative = inhibition, usual class: inhibitors. 390,000 tested, 1.2% active. AID 588591; also: potency is read from the fitted curve at half-maximal effect; % is scaled to controls: 0 for no effect and ±100 for the full control effect
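Pol eta at 10 nM preincubated with compounds 15 min at room temperature; reaction started with fluorescent substrate (50 nM final) and read kinetically at 0 and 10 min.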
WRN inhibitor – WRN helicase (human) inhibition; Q14191; WRN helicase unwinding, fluorescent forked duplex, kinetic; Potency, µM (doses to about 114 µM), inactives show at the top dose activity change, negative = inhibition, usual class: inhibitors; 360,000 tested, 0.46% active; also: potency is read from the fitted curve at half-maximal effect; % is scaled to controls: 0 for no effect and ±100 for the full control effect; nearly all actives have a fitted effect of over 55% in size
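WRN at 20 nM final was preincubated with compound for 15 min at room temperature; reaction started with 100 nM forked duplex oligonucleotide carrying fluorophore and quencher plus 2 mM ATP (final). Unwinding followed kinetically by red fluorescence (ex 525/em 598 nm).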
PI5P4K alpha inh – inhibitors of human PI5P4K alpha; PI5P4Kalpha enzyme, ADP-Glo luminescence, 60 min; hits give low values; max response, %; 330,000 tested, 1.2% active; AID 652105; active = max response of -50% or lower; inconclusive = between -30% and -50%; inactive = -30% or higher; also: value at the top dose of about 77 µM; % is scaled to controls: 0 for no effect and ±100 for the full control effect
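ADP-Glo luminescence end-point after a 60 min room-temperature kinase reaction. PI5P4Kalpha and substrate in HEPES pH 7.4 buffer with EGTA, 0.1% CHAPS and 5% DMSO; ATP at 5 microM final.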
POLK inh – blocks human DNA polymerase kappa activity; Q9UBT6; 400,000 tested, 0.53% active; purified Pol kappa, fluorescent DNA synthesis assay, 10 min; Potency, µM (series often up to 107 µM), inactives show at the highest dose activity, negative = inhibition, most hits filed as inhibitors; AID 588579; also: potency is read from the fitted curve at half-maximal effect; % is scaled to controls: 0 for no effect and ±100 for the full control effect
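Enzyme at 10 nM met test compounds for 15 min at room temperature. Substrate addition (50 nM final) began the reaction, which was monitored by fluorescence at 0 and 10 min.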
Pol iota inh – blocks human DNA polymerase iota activity; Pol iota fluorescent replication assay, 10 min; Potency, µM (top dose mostly 115 µM), for the others: at the highest dose activity, negative = inhibition, usual class: inhibitors; 390,000 tested, 1% active; Q9UNA4; also: potency is read from the fitted curve at half-maximal effect
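Pol iota at 10 nM preincubated 15 min with compounds at room temperature; reaction started with fluorescent substrate, 50 nM final. Fluorescence read kinetically at 0 and 10 min; buffer-only wells as negative control.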
Pol beta inh – blocks human DNA polymerase beta activity; P06746; Pol beta primer extension/strand displacement, fluorescence kinetic; Potency, µM (series often up to 114 µM), for inactives: top-dose activity change, negative = inhibition, usual class: inhibitors; 340,000 tested, 1.3% active; AID 485314; also: potency is read from the fitted curve at half-maximal effect; % is scaled to controls: 0 for no effect and ±100 for the full control effect
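Homogeneous kinetic assay of primer extension and strand displacement by 10 nM Pol beta, preincubated 15 min at room temperature with compound before 50 nM substrate (final) was added. Read at 0 and 10 min; four-parameter Hill fit.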
Starred values were filed as active, the others as inactive; ? = inconclusive; . = not tested or not shown; ! = not confirmed by another sample; [ ] = dose if it differs, or a comment. Rows were chosen to be rich in hits. Some 2.8% of all compounds tested hit in one or more screens of this group. Unless noted, calls follow the shape of the dose curve; as a rule, active = well fitted curve in the direction sought with a large enough effect; inconclusive = small, poorly fitted or top-dose-only effect, or another doubt; inactive = no such curve, though single readings can be large; an effect the other way counts as inactive or inconclusive.

SMILES | Pol eta inh | WRN inhibitor | PI5P4K alpha inh | POLK inh | Pol iota inh | Pol beta inh
Nc1nc(Nc2cccc(Cl)c2)nc(NCCO)c1[N+](=O)[O-] | -34.1% | -33.1% | -63.2* | -3.2% | ? | 5.1%
CCN(CC)C(=O)CSc1nc2ccc(NC(=O)CSc3nccn3C)cc2s1 | -12.7% | -15.7% | . | -39.6% | 25.1µM* | 5.62µM*
O=C1C(=O)c2ncccc2-c2cccnc21 | . | . | . | 8.91µM* | . | .
COc1ccc(CN(C(=O)CN2C(=O)c3ccccc3S2(=O)=O)C(C(=O)NCC2CCCO2)c2ccco2)cc1 (stereo not drawn) | -16.7% | 3.8% | -2.9 | -1.1% | 36.8% | 95.4%
O=C(Nc1nnc(S(=O)(=O)N2CCc3ccccc32)s1)c1ccccc1 | 3.2% | . | . | -6.6% | 61.2% | -3.6%
O=C(CCC1CC(=O)Nc2ccccc21)NCc1ccc(F)cc1 (stereo not drawn) | -15.6% | 6.0% | . | -11.2% | 10.0%[58.9 µM] | -20.0%
CC(C)C(C)(C#N)NC(=O)CSc1nc2scc(-c3ccco3)c2c(=O)n1-c1ccccc1 (stereo not drawn) | -11.1% | -16.4% | -11.3 | -4.2% | ? | 28.2µM*
C/C(=N\NC(=O)CSc1nc(C)[nH]c1[N+](=O)[O-])c1ccc(F)cc1 | -4.0% | -0.5% | -66.5* | -2.6% | 24.0% | 3.8%
CCOc1ccc(C(=O)Nc2ccc(N3CCN(C)CC3)cc2)cc1Br | 4.0% | -27.3% | -7.6 | -1.4% | 37.5% | 0.5%
COc1cc(/C=C2\C(=N)N3N=C(S(C)(=O)=O)SC3=NC2=O)ccc1OCCOc1ccccc1C | 50.1µM* | 50.1µM* | -56.6* | -16.6% | 48.5% | 50.1µM*
O=S(=O)(Nc1ccc(O)c2ccccc12)c1cccs1 | 3.0% | 50.1µM* | -27.0 | -9.6% | ? | -8.6%
O=C(/C=C/c1ccccc1)Nc1cccc(S(=O)(=O)Nc2ccccc2F)c1 | -9.4% | 39.8µM* | -60.9* | -19.4% | -6.3% | -27.1%
O=C(O)COc1ccc2c(c1)O/C(=C\c1cccs1)C2=O | ? | -24.8% | -26.0 | -3.9% | 48.3% | 1.2%
O=c1[nH]c(/C=C\c2cccs2)nc(O)c1[N+](=O)[O-] | ? | -25.0% | -65.7* | -31.0% | 6.8% | ?
O=c1oc2ccccc2c(O)c1/C=C1\C=Nc2ccccc21 | 9.0% | -31.2% | -56.2* | -14.1% | ? | -13.9%
CCCCNC(=O)Cn1c(SCc2ccccc2C)nc2ccncc21 | . | . | . | 6.0% | 16.5% | .
COCCCNc1nc(N)c([N+](=O)[O-])c(Nc2cc(OC)ccc2OC)n1 | 6.4% | -4.2% | 2.4 | -11.1% | 51.9% | 3.3%
CCOC(=O)c1ccc(NC(=O)c2cn3c4c(ccc(Cl)c4c2=O)OC(C)C3)cc1 (stereo not drawn) | -0.4% | . | . | -5.4% | 0.6% | 11.6%
COc1ccc(OC)c(/C=C/c2[nH]c(=O)[nH]c(=O)c2[N+](=O)[O-])c1 | ? | -6.5% | -76.6* | -15.5% | 71.2% | 0.0%
O=C(O)/C(=C\c1ccco1)NC(=O)c1cccc2ccccc12 | 50.1µM* | -15.5% | . | 50.1µM* | ? | -1.3%
CCc1ccc(NC(=O)CCS(=O)(=O)c2ccc3c(c2)n(C)c(=O)c(=O)n3C)cc1 | . | . | . | -3.1% | 6.7% | 36.6%

Bioassay records (PubChem BioAssay)
